Drawing on PubChem BioAssay (EPA / NIEHS), this text covers outcome and AC50 for 30 compounds.

Activity calls are given as the source filed them. Rule for the calls: active = hit-call score of the fitted dose curve at least 0.9, where 1 is the maximum; inactive = score below 0.9.

Chain of Hepatocyte nuclear factor 3-beta (Homo sapiens) (Q9Y261 whole entry, looked up): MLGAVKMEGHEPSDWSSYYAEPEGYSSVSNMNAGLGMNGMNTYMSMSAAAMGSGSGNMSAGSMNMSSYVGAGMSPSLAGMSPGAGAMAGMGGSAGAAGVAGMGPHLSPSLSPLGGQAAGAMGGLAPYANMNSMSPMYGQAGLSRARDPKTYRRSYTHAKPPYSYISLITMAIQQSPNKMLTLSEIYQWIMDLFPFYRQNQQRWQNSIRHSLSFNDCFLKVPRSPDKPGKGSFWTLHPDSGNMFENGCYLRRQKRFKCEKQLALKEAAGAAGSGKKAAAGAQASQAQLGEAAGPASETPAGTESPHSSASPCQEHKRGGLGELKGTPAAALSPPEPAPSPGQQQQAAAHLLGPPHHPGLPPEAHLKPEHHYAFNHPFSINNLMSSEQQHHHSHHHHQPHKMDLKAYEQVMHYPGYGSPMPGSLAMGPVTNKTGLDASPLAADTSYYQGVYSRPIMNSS

Test system in the first assay: not listed separately
Kind of assay: ATG_Ets_CIS: Attagene CIS-FACTORIAL HepG2 Assay for human Erythroblast Transformation Specific (ETS) (AID 2282941). The settings on record: HepG2 ETS cis-reporter transcription, actives raise or lower the signal. In a few lines:
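Human HepG2 hepatoma cells were transiently transfected with promoter-driven reporter constructs and treated for 24 hours. Reporter transcripts were quantified by RT-PCR with fluorescent primer extension; bidirectional curve fitting used DMSO as reference.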
Turning to `O=C(N[C@@H](Cc1ccccc1)[C@@H](O)C(=O)N1C[C@@H](O)[C@@H](O)C1)c1cc2cc(Cl)ccc2[nH]1`, the call was inactive.

In the case of `CCCCCCCCCCCCCCCC`, the outcome was inactive.

On to `Cc1ccc(C)c(C)c1`, for which the result was inactive.

As for `C=CCOC(=O)c1ccccc1C(=O)OCC=C`, the outcome was inactive.

Take `CCCCCCCCCCC`: the compound was classed as inactive.

As to `COc1cc(-c2nc(NC(=O)c3cc4cc(C)cc(C)c4n3CC(=O)O)sc2CCC2CCCCC2)c(OC)cc1Cl`, the concentration at half-maximal activity (AC50) was 32.2 µM (active).

Consider `Cc1cc(NC(=O)C(=O)O)cc(C)c1Oc1ccc(O)c2c1CCC2`, for which the compound was called inactive.

Consider `O=C(OCCCCCOC(=O)c1ccccc1)c1ccccc1`, for which the outcome was inactive.

With `COC(=O)c1ccc(O)cc1`, the compound was classed as inactive.

Regarding `CCCCCCCC=O`, the result was inactive.

Take `CCCCC(CC)COC(=O)CC(C(=O)OCC(CC)CCCC)S(=O)(=O)O` (stereo not given): the compound was called inactive.

On to `C[Si]1(C)O[Si](C)(C)O[Si](C)(C)O[Si](C)(C)O1`, for which the compound was classed as inactive.

With `C=CCc1ccc(O)c(OC)c1`, the compound was classed as inactive.

On to `NS(=O)(=O)c1cc2c(cc1Cl)NCNS2(=O)=O`, for which the outcome was inactive.

With `COc1cc(/C=C/C(=O)CC(=O)/C=C/c2ccc(O)c(OC)c2)ccc1O`, the compound was called inactive.

Take `CCOC(=O)CCC(=O)OCC`: the result was inactive.

`CC(CO)OC(C)CO` (stereo not given) (tested in a mixture with another compound): the result was inactive.

In the case of `O=C(O)CCCCC(=O)O`, the outcome was inactive.

On to `Cc1cc(=O)[nH]c(=S)[nH]1`, for which the outcome was inactive.

Turning to `Cc1nc(-c2ccc3c(c2)CCN(CCC2CCC(NC(=O)/C=C/c4ccc(F)cc4)CC2)CC3)no1` (stereo not given), the outcome was inactive.

Consider `Oc1ccc2c(c1)OC[C@@H](N1CCC(O)(c3ccc(F)cc3)CC1)[C@H]2O`, for which the compound was classed as inactive.

As for `NCC1(Cc2noc(=O)[nH]2)CCCCC1`, the call was inactive.

For the compound `NCCO`, the compound was called inactive.

As for `CC1=C(/C=C/C(C)=C/C=C/C(C)=C/CO)C(C)(C)CCC1`, the call was inactive.

As for `Cc1cccc([N+](=O)[O-])c1C`, the outcome was inactive.

Regarding `CCCCCCCCCCCCCO`, the compound was called inactive.

For the compound `Cc1ccc(C(C)C)c(O)c1`, the call was inactive.

Consider `Nc1ccc(S(=O)(=O)c2ccc(N)cc2)cc1`, for which the outcome was inactive.

Consider `Nc1nc(N)c2nc(CNc3ccc(C(=O)N[C@@H](CCC(=O)O)C(=O)O)cc3)cnc2n1`, for which the outcome was inactive.

`CCCCc1ccc2c(n1)[C@@H](c1ccc(OC)cc1C[C@H](C)C(=O)O)[C@H](C(=O)O)[C@H]2c1ccc2c(c1)OCO2`: the compound was called inactive.

In another assay the target is Hepatocyte nuclear factor 3-beta (Homo sapiens) (UniProt Q9Y261). Put plainly: ATG_FoxA2_CIS: Attagene CIS-FACTORIAL HepG2 Assay for human Forkhead box A2 (FOXA2) (AID 2282942). The settings on record: HepG2 cis-reporter transcription factor activity, 24 h; actives raise or lower the signal. In a few lines:
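In transiently transfected human HepG2 cells, promoter-driven reporter mRNA levels after 24 h chemical exposure are determined via RT-PCR with capillary electrophoresis. DMSO serves as baseline for bidirectional fitting.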
`O=C(N[C@@H](Cc1ccccc1)[C@@H](O)C(=O)N1C[C@@H](O)[C@@H](O)C1)c1cc2cc(Cl)ccc2[nH]1`: the compound was classed as inactive.

As to `CCCCCCCCCCCCCCCC`, the result was inactive.

In the case of `Cc1ccc(C)c(C)c1`, the compound was classed as inactive.

In the case of `C=CCOC(=O)c1ccccc1C(=O)OCC=C`, the compound was classed as inactive.

For `CCCCCCCCCCC`, the compound was classed as inactive.

Turning to `COc1cc(-c2nc(NC(=O)c3cc4cc(C)cc(C)c4n3CC(=O)O)sc2CCC2CCCCC2)c(OC)cc1Cl`, the result was inactive.

On to `Cc1cc(NC(=O)C(=O)O)cc(C)c1Oc1ccc(O)c2c1CCC2`, for which the result was inactive.

With `O=C(OCCCCCOC(=O)c1ccccc1)c1ccccc1`, the compound was classed as inactive.

Turning to `COC(=O)c1ccc(O)cc1`, the call was inactive.

Turning to `CCCCCCCC=O`, the call was inactive.

With `CCCCC(CC)COC(=O)CC(C(=O)OCC(CC)CCCC)S(=O)(=O)O` (stereo not given), the compound was called inactive.

With `C[Si]1(C)O[Si](C)(C)O[Si](C)(C)O[Si](C)(C)O1`, the call was inactive.

`C=CCc1ccc(O)c(OC)c1`: the outcome was inactive.

`NS(=O)(=O)c1cc2c(cc1Cl)NCNS2(=O)=O`: the outcome was inactive.

Regarding `COc1cc(/C=C/C(=O)CC(=O)/C=C/c2ccc(O)c(OC)c2)ccc1O`, the compound was called inactive.

`CCOC(=O)CCC(=O)OCC`: the outcome was inactive.

Regarding `CC(CO)OC(C)CO` (stereo not given) (tested in a mixture with another compound), the compound was called inactive.

Take `O=C(O)CCCCC(=O)O`: the compound was called inactive.

As for `Cc1cc(=O)[nH]c(=S)[nH]1`, the call was inactive.

Regarding `Cc1nc(-c2ccc3c(c2)CCN(CCC2CCC(NC(=O)/C=C/c4ccc(F)cc4)CC2)CC3)no1` (stereo not given), the result was inactive.

For the compound `Oc1ccc2c(c1)OC[C@@H](N1CCC(O)(c3ccc(F)cc3)CC1)[C@H]2O`, the compound was classed as inactive.

As for `NCC1(Cc2noc(=O)[nH]2)CCCCC1`, the compound was called inactive.

`NCCO`: the call was inactive.

In the case of `CC1=C(/C=C/C(C)=C/C=C/C(C)=C/CO)C(C)(C)CCC1`, the outcome was inactive.

For `Cc1cccc([N+](=O)[O-])c1C`, the outcome was inactive.

For the compound `CCCCCCCCCCCCCO`, the compound was called inactive.

On to `Cc1ccc(C(C)C)c(O)c1`, for which the result was inactive.

Consider `Nc1ccc(S(=O)(=O)c2ccc(N)cc2)cc1`, for which the result was inactive.

`Nc1nc(N)c2nc(CNc3ccc(C(=O)N[C@@H](CCC(=O)O)C(=O)O)cc3)cnc2n1`: the compound was called inactive.

Turning to `CCCCc1ccc2c(n1)[C@@H](c1ccc(OC)cc1C[C@H](C)C(=O)O)[C@H](C(=O)O)[C@H]2c1ccc2c(c1)OCO2`, the compound was classed as inactive.

Test system in a further assay: not listed separately
Kind of assay: ATG_FoxO_CIS: Attagene CIS-FACTORIAL HepG2 Assay for human Forkhead box O (FoxO) (AID 2282943). The settings on record: HepG2 Attagene cis-reporter, FoxO element, mRNA; actives raise or lower the signal. Put shortly: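 HepG2 cells transiently transfected with cis-promoter-driven multiple reporter transcription units; 24 h after chemical dosing, reporter mRNA quantified by RT-PCR, fluorescent primer extension, HpaI digestion and capillary electrophoresis. Bidirectional fitting versus DMSO baseline.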
Regarding `O=C(N[C@@H](Cc1ccccc1)[C@@H](O)C(=O)N1C[C@@H](O)[C@@H](O)C1)c1cc2cc(Cl)ccc2[nH]1`, the compound was called inactive.

For `CCCCCCCCCCCCCCCC`, the compound was classed as inactive.

For the compound `Cc1ccc(C)c(C)c1`, the result was inactive.

Regarding `C=CCOC(=O)c1ccccc1C(=O)OCC=C`, the compound was called inactive.

For `CCCCCCCCCCC`, the compound was called inactive.

Take `COc1cc(-c2nc(NC(=O)c3cc4cc(C)cc(C)c4n3CC(=O)O)sc2CCC2CCCCC2)c(OC)cc1Cl`: the call was inactive.

On to `Cc1cc(NC(=O)C(=O)O)cc(C)c1Oc1ccc(O)c2c1CCC2`, for which the result was inactive.

`O=C(OCCCCCOC(=O)c1ccccc1)c1ccccc1`: the outcome was inactive.

In the case of `COC(=O)c1ccc(O)cc1`, the call was inactive.

Turning to `CCCCCCCC=O`, the result was inactive.

Consider `CCCCC(CC)COC(=O)CC(C(=O)OCC(CC)CCCC)S(=O)(=O)O` (stereo not given), for which the result was inactive.

Consider `C[Si]1(C)O[Si](C)(C)O[Si](C)(C)O[Si](C)(C)O1`, for which the call was inactive.

Turning to `C=CCc1ccc(O)c(OC)c1`, the result was inactive.

Regarding `NS(=O)(=O)c1cc2c(cc1Cl)NCNS2(=O)=O`, the compound was classed as inactive.

Regarding `COc1cc(/C=C/C(=O)CC(=O)/C=C/c2ccc(O)c(OC)c2)ccc1O`, the AC50 was 33.4 µM (active).

For the compound `CCOC(=O)CCC(=O)OCC`, the outcome was inactive.

Turning to `CC(CO)OC(C)CO` (stereo not given) (tested in a mixture with another compound), the outcome was inactive.

For the compound `O=C(O)CCCCC(=O)O`, the compound was classed as inactive.

For `Cc1cc(=O)[nH]c(=S)[nH]1`, the compound was classed as inactive.

For `Cc1nc(-c2ccc3c(c2)CCN(CCC2CCC(NC(=O)/C=C/c4ccc(F)cc4)CC2)CC3)no1` (stereo not given), the compound was called inactive.

Regarding `Oc1ccc2c(c1)OC[C@@H](N1CCC(O)(c3ccc(F)cc3)CC1)[C@H]2O`, the call was inactive.

Consider `NCC1(Cc2noc(=O)[nH]2)CCCCC1`, for which the compound was classed as inactive.

In the case of `NCCO`, the result was inactive.

As for `CC1=C(/C=C/C(C)=C/C=C/C(C)=C/CO)C(C)(C)CCC1`, the AC50 was 167 µM (active).

Regarding `Cc1cccc([N+](=O)[O-])c1C`, the compound was called inactive.

Turning to `CCCCCCCCCCCCCO`, the outcome was inactive.

For the compound `Cc1ccc(C(C)C)c(O)c1`, the result was inactive.

In the case of `Nc1ccc(S(=O)(=O)c2ccc(N)cc2)cc1`, the compound was classed as inactive.

For `Nc1nc(N)c2nc(CNc3ccc(C(=O)N[C@@H](CCC(=O)O)C(=O)O)cc3)cnc2n1`, the outcome was inactive.

As to `CCCCc1ccc2c(n1)[C@@H](c1ccc(OC)cc1C[C@H](C)C(=O)O)[C@H](C(=O)O)[C@H]2c1ccc2c(c1)OCO2`, the outcome was inactive.
